Experimental findings from PubChem BioAssay (Tox21) are described below.

Each structure is given as a SMILES string. A number with no mark means an inactive call. A call without a number means that no potency is given here. The source made the active and inactive calls. Calls follow the shape of the dose curve; as a rule, active = well fitted curve in the direction sought with a large enough effect in the repeat runs; inconclusive = weak or mixed curves; inactive = flat fitted curve, though single readings scatter.

The nature of this experiment: qHTS assay to test for compound auto fluorescence at 590 nm (red) in HEK293 cells (AID 720679). The settings on record: red autofluorescence 540/590 nm; series mostly up to 91.3 µM; fluorescence, % of fluorescent control: at the top concentration. The procedure, abridged:
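HEK293 cells (2,000/well, medium with 10% dialyzed FBS) attached for 4-5 hr at 37C, received 23 nL compound and were incubated overnight at 37C, 5% CO2. Red fluorescence was then read at 540/590nm Ex/Em, referenced to Rose Bengal sodium.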
On the technique in general: Quantitative high-throughput screening tests each substance at several concentrations.
For the compound `O=C1NC(=O)C(c2ccccc2)(c2ccccc2)N1`, the Potency entry was “inactive”.

For `O=c1[nH]cnc2c1ncn2[C@H]1CC[C@@H](CO)O1`, the Potency entry was “inactive”.

Consider `C=C(C)C(=O)OCC(C)O` (stereo not given), for which the Potency entry is “inactive”.

Turning to `CC(C)c1c(C(=O)Nc2ccccc2)c(-c2ccccc2)c(-c2ccc(F)cc2)n1CC[C@@H](O)C[C@@H](O)CC(=O)O`, the Potency entry was “inactive”.

Turning to `O=C(Nc1ncc([N+](=O)[O-])s1)c1cccs1`, the “fluorescence, % of fluorescent control” value was 0.189% [at 46 µM].

With `CN1[C@@H]2CC(OC(=O)[C@H](CO)c3ccccc3)C[C@H]1[C@@H]1O[C@@H]12` (stereo not given in full), the Potency result is “inactive”.

As for `C/C=C/C=C/C(=O)O`, the Potency entry is “inactive”.

Consider `C1=CC2C3C=CC(C3)C2C1` (stereo not given), for which the “fluorescence, % of fluorescent control” value is -0.8%.

As to `CCCC[P+](CCCC)(CCCC)CCCC`, the Potency result was “inactive”.

On to `CN1CCC[C@H]1c1cccnc1`, for which the Potency result was “inactive”.

As for `C1CCC(C(CC2CCCCN2)C2CCCCC2)CC1` (stereo not given), the “fluorescence, % of fluorescent control” value is -0.151% [at 46 µM].

Take `O=S1(=O)OC(c2ccc(O)cc2)(c2ccc(O)cc2)c2ccccc21`: the Potency result is “inactive”.

With `Cc1ccc(S(=O)(=O)O)cc1`, the Potency result was “inactive”.

In the case of `CC/C(=C(\c1ccccc1)c1ccc(OCCN(C)C)cc1)c1ccccc1`, the Potency result is “inactive”.

With `CCCCCCc1ccc(O)cc1O`, the Potency result was “inactive”.

As for `O=C1NS(=O)(=O)c2ccccc21`, the Potency entry is “inactive”.

For the compound `COc1ccc2cc(S(=O)(=O)N[C@H](CC(=O)N[C@H](Cc3ccc(CN4[C@H](C)CCC[C@@H]4C)cc3)C(=O)N(C)C(C)C)c3ccc4c(c3)OCO4)ccc2c1`, the “fluorescence, % of fluorescent control” value was 0.135%.

As to `C=C1CC[C@H](O)C/C1=C\C=C1/CCC[C@]2(C)[C@@H]([C@H](C)CCCC(C)C)CC[C@@H]12`, the Potency entry was “inactive”.

Turning to `F[B-](F)(F)F`, the Potency result was “inactive”.

On to `CC(=O)CC(c1ccccc1)c1c(O)c2ccccc2oc1=O` (stereo not given), for which the Potency result is “inactive”.
